# In publication PMC5836133, “The intracellular immune receptor Rx1 regulates the DNA-binding activity of a Golden2-like transcription factor”:
# Whole data set: some 16,000 sequences, median “e-score” near -0.044, cut for the highest 2% near 0.38. This is one part of a sample in which the highest values are shown more often than they occur.
# Molecular target: T1, GST-NbGlk1(82-244) (Nicotiana benthamiana)
# T1 chain: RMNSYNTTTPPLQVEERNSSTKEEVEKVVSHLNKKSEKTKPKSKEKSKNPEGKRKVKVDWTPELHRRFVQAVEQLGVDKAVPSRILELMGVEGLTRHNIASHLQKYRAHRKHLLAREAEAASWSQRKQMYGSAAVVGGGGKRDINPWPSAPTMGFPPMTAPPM
# Test: protein-binding microarray; NbGlk1 is a Golden2-like transcription factor of Nicotiana benthamiana; high values mean tight binding
# Conditions: protein: recombinant; tags: GST (pTH6838); dsDNA, one strand shown
row,Sequence,binding signal
1,ATATCTTG,0.436 ± 0.0173 E-score
2,AATCTAAC,0.413 ± 0.0271 E-score
3,CAAATCAC,0.272 ± 0.0674 E-score
4,ATATCGAA,0.272 ± 0.135 E-score
5,AATATTAG,0.209 ± 0.0412 E-score
6,AAATTATA,0.256 ± 0.00661 E-score
7,ATTCTCAG,0.32 ± 0.0298 E-score
8,ATATCTCA,0.3895 ± 0.00167 E-score
9,AATTTTCA,0.228 ± 0.0322 E-score
10,AATCCGAG,0.384 ± 0.0199 E-score
11,CAATCTTA,0.304 ± 0.0126 E-score
12,CACAAATC,0.274 ± 0.0179 E-score
13,ATCCTCTA,0.342 ± 0.0176 E-score
14,AATGATAT,0.224 ± 0.0384 E-score
15,AGTAAGAA,0.214 ± 0.0216 E-score
16,ATATTAAG,0.251 ± 0.0913 E-score
17,ATTTCTTG,0.258 ± 0.105 E-score
18,AAGAAATA,0.222 ± 0.0864 E-score
19,ATCCAATC,0.254 ± 0.066 E-score
20,ATGAAATC,0.4523 ± 0.00241 E-score
21,CACGATTC,0.3711 ± 0.000458 E-score
22,AGAATCCT,0.439 ± 0.00609 E-score

row,Sequence,binding signal
1,ATATATGG,0.224 ± 0.0844 E-score
2,AGATATAT,0.316 ± 0.0185 E-score
3,AAATATTA,0.313 ± 0.0186 E-score
4,ATCCTATC,0.258 ± 0.104 E-score
5,ATTTCAAA,0.231 ± 0.179 E-score
6,AATATACG,0.253 ± 0.0484 E-score
7,AGATTCGG,0.413 ± 0.00846 E-score
8,ATCGCGTC,0.285 ± 0.0397 E-score
9,ATCCCGGA,0.308 ± 0.0187 E-score
10,ATCCTATA,0.326 ± 0.0829 E-score
11,ATTATTCC,0.252 ± 0.0429 E-score
12,ATTCCTTA,0.228 ± 0.0221 E-score
13,ATCGGATA,0.33 ± 0.0178 E-score
14,AAGAGATT,0.4 ± 0.035 E-score
15,ACAAATAA,0.23 ± 0.0836 E-score
16,ATGATATC,0.4224 ± 0.000678 E-score
17,ATTTCGAA,0.316 ± 0.0613 E-score
18,AAATCGCC,0.322 ± 0.0236 E-score
19,AGATTACT,0.429 E-score
20,ATTCTCTA,0.306 ± 0.094 E-score
21,ATATCAGA,0.343 ± 0.0575 E-score
22,ATCACGAT,0.29 ± 0.0315 E-score

row,Sequence,binding signal
1,AAATCTCT,0.392 ± 0.0226 E-score
2,AAATAATA,0.227 ± 0.0112 E-score
3,AATCAAGG,0.258 ± 0.0284 E-score
4,ATTTGCAC,0.305 ± 0.0821 E-score
5,AAATCTAT,0.419 ± 0.0237 E-score
6,ACATATCC,0.214 ± 0.0275 E-score
7,AGATTCAT,0.24 ± 0.0201 E-score
8,AGGATCTG,0.337 ± 0.025 E-score
9,ATGATTTG,0.257 ± 0.0544 E-score
10,AAATCCAA,0.426 ± 0.042 E-score
11,AGGAGGAT,0.244 ± 0.0559 E-score
12,AACAGATT,0.426 ± 0.00502 E-score
13,AATCCGGC,0.3885 ± 0.00169 E-score
14,AATCCTTG,0.336 ± 0.0164 E-score
15,ATCGAGAA,0.236 ± 0.0184 E-score
16,ATCTGATC,0.329 ± 0.0755 E-score
17,AAGAGATC,0.377 ± 0.0169 E-score
18,ATTCCCTG,0.323 ± 0.0549 E-score
19,ATTCCAAG,0.205 ± 0.0718 E-score
20,ATATCAAG,0.298 E-score
21,AACGAGAT,0.309 ± 0.0377 E-score
22,AGATCCCC,0.378 ± 0.0125 E-score

row,Sequence,binding signal
1,AGATCGTG,0.339 ± 0.0193 E-score
2,AACGGATA,0.215 ± 0.0275 E-score
3,ATTTTGCA,0.238 ± 0.0203 E-score
4,AATACGAT,0.294 ± 0.0273 E-score
5,AATCACTG,0.269 ± 0.00608 E-score
6,ATTTCCCG,0.3088 ± 0.000826 E-score
7,CAATCTTC,0.294 ± 0.0422 E-score
8,ATCCCCGG,0.256 ± 0.0142 E-score
9,AACGAATC,0.367 ± 0.0566 E-score
10,CAGATTGC,0.4754 ± 0.00468 E-score
11,AGAAATAT,0.3621 ± 0.00196 E-score
12,ATCTAATG,0.243 ± 0.0558 E-score
13,AGAATCAA,0.342 ± 0.0419 E-score
14,ATTTCCGC,0.333 ± 0.0224 E-score
15,AAGATCTT,0.399 ± 0.0153 E-score
16,AATCGATC,0.26 ± 0.0524 E-score
17,AAATATAG,0.237 ± 0.00681 E-score
18,ATATGCTA,0.224 ± 0.0529 E-score
19,ACGGAAAT,0.345 ± 0.0654 E-score
20,ATCACACA,0.274 ± 0.0193 E-score
21,ATCCGTGA,0.236 ± 0.116 E-score
22,CAATCTAG,0.3742 ± 0.000815 E-score

row,Sequence,binding signal
1,AAGATTCC,0.46 ± 0.0101 E-score
2,ATATTGCG,0.328 ± 0.0285 E-score
3,AAATCCGG,0.441 ± 0.0267 E-score
4,ATCCAGAA,0.288 ± 0.0705 E-score
5,ATCTGCTA,0.331 ± 0.0558 E-score
6,AAAATTCC,0.201 ± 0.0158 E-score
7,ATATTCCA,0.326 ± 0.0114 E-score
8,AAATCAAG,0.318 ± 0.0251 E-score
9,AGTGATTC,0.282 ± 0.0766 E-score
10,AATCATCT,0.205 ± 0.0194 E-score
11,AGATCCAG,0.261 ± 0.0749 E-score
12,AATCGTAT,0.339 ± 0.0131 E-score
13,ACCAAAGA,0.208 ± 0.134 E-score
14,AAAATTTT,0.271 ± 0.0157 E-score
15,AAGATTGC,0.443 ± 0.0277 E-score
16,AAGATCAC,0.225 ± 0.0928 E-score
17,AGATCTCG,0.431 ± 0.0229 E-score
18,AATCAATC,0.25188 ± 0.000161 E-score
19,ATTGTGTC,0.225 ± 0.0437 E-score
20,AATCCCAT,0.331 ± 0.00747 E-score
21,ATCTGGGG,0.27 ± 0.147 E-score
22,ATATTTCA,0.302 ± 0.00721 E-score

row,Sequence,binding signal
1,ATCTTCAC,0.352 ± 0.00871 E-score
2,AAAATCTC,0.4529 ± 0.00114 E-score
3,AAAATCTA,0.4582 ± 0.0038 E-score
4,CAATCAGG,0.294 ± 0.0424 E-score
5,CAAGATCC,0.33 ± 0.0132 E-score
6,ATACATAT,0.204 ± 0.0258 E-score
7,AATCACCG,0.281 ± 0.0154 E-score
8,AATCTCGC,0.411 ± 0.0281 E-score
9,AATTATAA,0.243 ± 0.0945 E-score
10,ATATCGCA,0.355 ± 0.0163 E-score
11,ACAATCAA,0.223 ± 0.00556 E-score
12,AAGGAATC,0.396 ± 0.0666 E-score
13,ACGAGAAT,0.31 ± 0.0433 E-score
14,ATCTCGAA,0.367 ± 0.06 E-score
15,ATGAGATA,0.20921 ± 0.000115 E-score
16,ATATCTTC,0.412 ± 0.0234 E-score
17,AGCGCAAT,0.303 ± 0.0261 E-score
18,AAATCGAG,0.288 ± 0.0697 E-score
19,AGATTTAC,0.349 ± 0.00929 E-score
20,ATCCACCC,0.255 ± 0.0461 E-score
21,ATTACATG,0.293 ± 0.0579 E-score
22,AATCAGGT,0.32 ± 0.0381 E-score
